Screens from PubChem.
Wnt act: Wnt/beta-catenin pathway activators, primary screen, cell-based, plate reader, single point; Wnt/beta-catenin reporter cell assay, activator; activation, % at 9.35 µM; 1.2% of 300,000 active; AID 743398, 2014; in the data active = activation above about 30%, passing the limit was not always enough
esBAF inh: Bmi1 luciferase reporter increase in mESCs, primary screen, esBAF inhibitor project, mouse ES cells, Bmi1 luciferase knock-in, single point. 24 h; 100% = twice the neutral-well signal. reporter increase, % at 12.5 µM. 2% of 350,000 active. AID 602393, 2012; in the data active = activation above about 40%;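 also: a rise in the Bmi1 reporter signal indicates esBAF inhibition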
MITF act: activators of MITF-driven TRPM1 promoter reporter, primary screen, cell-based, SK-MEL-5, luciferase, single point | activation, % at 12.5 µM | 0.75% of 300,000 active | SK-MEL-5 TRPM1-promoter luciferase, 24 h; % of positive control, neutral wells = 0;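 active = mean activation of at least 80% with every replicate also reaching 80%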
A3A deaminase: APOBEC3A ssDNA deaminase inhibitors, primary screen, selectivity assay for APOBEC3G inhibitor project, biochemical, FAM/TAMRA oligo cleavage fluorescence; recombinant A3A, FAM/TAMRA ssDNA deamination fluorescence; AID 493011, 2011; 0.41% of 330,000 active; DNA dC->dU-editing enzyme APOBEC-3A (Homo sapiens), P31941; inhibition, % at 20 µM;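 active = at least 40% inhibition at 20 µM here, with at most 30% in a related deaminase screen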
Target sequence (P31941 whole entry, looked up): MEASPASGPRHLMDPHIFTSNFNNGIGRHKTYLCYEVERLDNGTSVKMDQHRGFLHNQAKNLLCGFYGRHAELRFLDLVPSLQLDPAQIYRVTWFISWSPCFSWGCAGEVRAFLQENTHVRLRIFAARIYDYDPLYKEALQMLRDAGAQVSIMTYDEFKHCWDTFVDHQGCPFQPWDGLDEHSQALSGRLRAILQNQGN
APOBEC3G inh: APOBEC3G DNA deaminase inhibitors, primary screen, biochemical, fluorescence, single-stranded DNA substrate, uHTS. 0.28% of 330,000 active. DNA dC->dU-editing enzyme APOBEC-3G (Homo sapiens), Q9HC16. inhibition, % at 20 µM. recombinant A3G, ssDNA deamination FAM/TAMRA fluorescence;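 active = inhibition of at least 40% at 20 µM, with no more than 30% in the related APOBEC3A deaminase screen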
PHOSPHO1 block: PubChem AID 1565; recombinant PHOSPHO1, absorbance phosphatase assay; 1.1% of 290,000 active; inhibition, % at 13.3 µM; Phosphoethanolamine/phosphocholine phosphatase (Homo sapiens), Q8TCT1; in the data active = inhibition above about 60%
Each line names hits and unclear results; the compound was inactive in the other large screens. Sampled rows, rich in hits. Any-hit rate of the full collection: about 3.6%.

CC(=O)c1cc(C#N)c(SCc2ccncc2)nc1C	PHOSPHO1 block 69.4 (no result: Wnt act)
Cc1noc(C)c1S(=O)(=O)N(C)C[C@H]1Oc2ccc(NS(=O)(=O)c3ccccc3)cc2C(=O)N([C@@H](C)CO)C[C@H]1C	none (no result: Wnt act, MITF act, A3A deaminase, APOBEC3G inh, PHOSPHO1 block)
CCn1c(SCc2nc3ccccc3s2)nnc1-c1ccccc1	esBAF inh 45.7 (no result: Wnt act)
CC(C)NC(=O)N(C)C[C@H]1Oc2ccc(NC(=O)Nc3ccc(F)cc3)cc2CC(=O)N([C@@H](C)CO)C[C@@H]1C	none (no result: Wnt act, MITF act, A3A deaminase, APOBEC3G inh, PHOSPHO1 block)
O=C(COc1ccc(Cl)cc1Cl)NNC(=S)Nc1ccc(F)cc1	PHOSPHO1 block 71.1
O=C(Cc1ccccc1F)Nc1ccc(SC(F)F)cc1	MITF act 103 (no result: esBAF inh)
O=C1/C(=C\c2ccc([N+](=O)[O-])cc2)CCc2ccccc21	none (no result: esBAF inh)
CCN(CC(=O)Nc1ccc2c(c1)OCCO2)C(=O)COc1cc(C)ccc1Cl	none (no result: PHOSPHO1 block)
C[C@H]1CCCCO[C@H](CN(C)Cc2ccc3c(c2)OCO3)[C@@H](C)CN([C@@H](C)CO)C(=O)c2cc(NC(=O)c3ccccc3)ccc2O1	none (no result: Wnt act, MITF act, A3A deaminase, APOBEC3G inh, PHOSPHO1 block)
CSc1cccc2sc(NC(=O)C3=COCCO3)nc12	esBAF inh 56.8 (no result: PHOSPHO1 block)
O=C([C@H]1[C@H](CO)[C@H]2Cn3c(ccc(C4=CCCC4)c3=O)[C@@H]1N2C(=O)c1ccccc1)N1CCOCC1	none (no result: Wnt act, MITF act, A3A deaminase, APOBEC3G inh, PHOSPHO1 block)
COc1cc(NC(=O)Cn2cnc3c(nc4n3CCCCC4)c2=O)cc(OC)c1OC	PHOSPHO1 block 75.1
c1ccc2c(c1)oc1c(NCC3CCCO3)ncnc12 (stereo not given)	Wnt act 54
CCn1c(-c2cc3ccccc3cc2O)n[nH]c1=S	PHOSPHO1 block 92.1
